Several values for one entry are separate records, joined by “and”; a condition that tells them apart may be missing. Identical values can stand only once. Inconclusive results are not listed. A call without a number means that no potency is given here. The source holds several records for some structures; these can differ, active in one and inactive in another. Activity calls are given as the source filed them. Unless noted, calls follow the shape of the dose curve; as a rule, active = well fitted curve in the direction sought with a large enough effect in the repeat runs; inconclusive = weak or mixed curves; inactive = no such curve, though single readings can be large; an effect the other way counts as inactive or inconclusive.
Legend:
[1] = target: Thyrotropin-releasing hormone receptor (Homo sapiens) (UniProt P34981); experiment: qHTS assay to identify small molecule agonists of the thyrotropin-releasing hormone receptor (TRHR) signaling pathway (AID 1346891; calls by dose curve; also: series mostly up to about 58 µM)
Sequence of Thyrotropin-releasing hormone receptor (Homo sapiens) (P34981 whole entry, looked up): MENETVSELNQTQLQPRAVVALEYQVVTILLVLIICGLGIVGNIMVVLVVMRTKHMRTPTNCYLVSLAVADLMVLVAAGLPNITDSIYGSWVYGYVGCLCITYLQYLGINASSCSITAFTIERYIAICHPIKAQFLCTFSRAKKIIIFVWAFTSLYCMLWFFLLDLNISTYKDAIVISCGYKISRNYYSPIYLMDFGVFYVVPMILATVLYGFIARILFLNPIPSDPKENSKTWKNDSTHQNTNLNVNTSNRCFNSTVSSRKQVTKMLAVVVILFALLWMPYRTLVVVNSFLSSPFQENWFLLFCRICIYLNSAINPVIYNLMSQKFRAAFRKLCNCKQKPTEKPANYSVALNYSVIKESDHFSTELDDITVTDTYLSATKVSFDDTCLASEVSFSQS
Outline: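 TRHR-expressing HEK293 cells were plated 18 h at 37 °C/5% CO2, loaded with calcium dye 2 h at 37 °C, then given compound in DMSO; fluorescence was read kinetically for 3 min at 1 s intervals.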

[2] = Human pregnane X receptor (PXR) small molecule agonists, qHTS cell viability counter screen (AID 1346977); also: nearly all actives have a fitted effect of over 50% in size; also: potency is read from the fitted curve at half-maximal effect
Outline: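 PXR-Luc HepG2 cells in medium with 5% charcoal-stripped FBS were pre-incubated 5hr, then exposed to compounds for 24hr at 37C. Viability was read in the same wells by CellTiter-Fluor fluorescence, reagent added after 23hr with a 1hr incubation.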

[3] = Caspase-3/7 induction in HepG2 cells by small molecules, qHTS assay (AID 1346978); also: nearly all actives have a fitted effect of over 15% in size
Outline: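 Wild-type HepG2 cells (2,000/well) were settled 5 h at 37 C, 5% CO2, then exposed to compounds in DMSO for 17 h. Caspase-3/7 activity was read by luminescence 30 min after adding Caspase-Glo 3/7 reagent at room temperature.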

[4] = Caspase-3/7 induction in CHO-K1 cells by small molecules, qHTS cell viability counter screen (AID 1346979); also: nearly all actives have a fitted effect of over 35% in size; also: potency is read from the fitted curve at half-maximal effect
Outline: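 Wild-type CHO-K1 cells were seeded at 1,500 per well, rested 5hr at 37 C, then exposed to compounds in DMSO. After 16hr, CellTiter-Fluor reagent was added and fluorescence read 1hr later as the viability measure.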

[5] = Caspase-3/7 induction in CHO-K1 cells by small molecules, qHTS assay (AID 1346980); also: nearly all actives have a fitted effect of over 15% in size; also: potency is read from the fitted curve at half-maximal effect
Outline: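 Wild-type cells were seeded at 1,500 per well and settled 5 hr at 37 C, 5% CO2, then exposed to DMSO-dissolved compounds for 17 hr. Caspase-Glo 3/7 reagent was added, and luminescence was read after 30min at room temperature.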

[6] = Caspase-3/7 induction in HepG2 cells by small molecules, qHTS cell viability counter screen (AID 1346981); also: nearly all actives have a fitted effect of over 30% in size; also: potency is read from the fitted curve at half-maximal effect
Outline: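 Treatment of HepG2 cells with DMSO-delivered compounds ran 16 hr at 37 C following a 5-hr pre-incubation of 2,000 cells/well. CellTiter-Fluor fluorescence, read after 1 hr, served as the viability measure in a qHTS format.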

[7] = target: Nuclear receptor subfamily 1 group I member 2 (Homo sapiens) (UniProt O75469); experiment: Human pregnane X receptor (PXR) small molecule agonists, qHTS assay (AID 1346982); also: nearly all actives have a fitted effect of over 35% in size; also: potency is read from the fitted curve at half-maximal effect
Sequence of Nuclear receptor subfamily 1 group I member 2 (Homo sapiens) (O75469 whole entry, looked up): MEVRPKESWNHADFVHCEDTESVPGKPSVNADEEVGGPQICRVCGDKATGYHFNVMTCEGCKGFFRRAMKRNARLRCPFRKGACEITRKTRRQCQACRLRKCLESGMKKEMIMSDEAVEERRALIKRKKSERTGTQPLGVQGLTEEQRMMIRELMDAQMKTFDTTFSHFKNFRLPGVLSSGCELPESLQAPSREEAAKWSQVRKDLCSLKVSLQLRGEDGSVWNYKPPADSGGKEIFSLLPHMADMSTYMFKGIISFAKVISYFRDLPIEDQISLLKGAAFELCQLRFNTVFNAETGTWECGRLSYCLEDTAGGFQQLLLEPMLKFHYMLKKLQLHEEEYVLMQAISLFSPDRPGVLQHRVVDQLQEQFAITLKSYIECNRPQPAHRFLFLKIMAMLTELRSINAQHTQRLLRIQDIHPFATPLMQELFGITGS
Outline: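 Stable HepG2 line reporting PXR-mediated CYP3A4 expression via luciferase. Treatment: 24 hr with compounds in DMSO at 37 C. Detection: ONE-Glo luminescence.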

[8] = target: Nuclear receptor subfamily 1 group I member 2 (Rattus norvegicus) (UniProt Q9R1A7); experiment: Rat pregnane X receptor (rPXR) activation by small molecules, qHTS assay (AID 1346983); settings: rPXR luciferase reporter cells, One-Glo luminescence, 24 h; max activation: stronger effect = higher value; also: nearly all actives have a fitted effect of over 20% in size
Sequence of Nuclear receptor subfamily 1 group I member 2 (Rattus norvegicus) (Q9R1A7 whole entry, looked up): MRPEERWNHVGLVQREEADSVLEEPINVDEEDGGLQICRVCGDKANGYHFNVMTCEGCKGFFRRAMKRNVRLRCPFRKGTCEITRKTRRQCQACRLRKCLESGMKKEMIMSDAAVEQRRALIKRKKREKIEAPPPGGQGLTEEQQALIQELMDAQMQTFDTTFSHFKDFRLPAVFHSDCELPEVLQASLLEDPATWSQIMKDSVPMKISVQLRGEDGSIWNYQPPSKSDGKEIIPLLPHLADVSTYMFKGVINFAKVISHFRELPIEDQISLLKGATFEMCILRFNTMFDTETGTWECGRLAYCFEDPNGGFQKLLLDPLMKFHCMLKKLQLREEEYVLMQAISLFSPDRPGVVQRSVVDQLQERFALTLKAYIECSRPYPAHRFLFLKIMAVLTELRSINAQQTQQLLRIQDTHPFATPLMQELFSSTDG
Outline: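 Cell-based rPXR luciferase reporter assay, 2,000 cells per well, rested 5hr at 37 C before compound addition in DMSO, then 24 hr at 37 C. One-Glo reagent was added and luminescence read after 30 min at room temperature.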

[9] = target: Nuclear receptor subfamily 1 group I member 2 (Homo sapiens) (UniProt O75469); experiment: CYP3A4 induction through human pregnane X receptor (PXR) by small molecules, qHTS assay (AID 1346984); also: nearly all actives have a fitted effect of over 40% in size
Outline: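 After 24 h at 37C with compound, DPX-2 cells (HepG2, co-transfected PXR response element and CYP3A4 promoter-luciferase) got 3uM final P450-Glo Luciferin-IPA for 3 h; One-Glo luminescence followed.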

[10] = target: Nuclear receptor subfamily 1 group I member 2 (Homo sapiens) (UniProt O75469); experiment: Human pregnane X receptor (PXR) activation by small molecules, qHTS assay (AID 1346985); also: nearly all actives have a fitted effect of over 40% in size
Outline: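 DPX-2 cells (HepG2 co-transfected with a PXR response element and a CYP3A4-promoter luciferase construct) were seeded at 2,000 per well, rested 5 hr at 37C, then exposed to DMSO-dissolved compounds for 24 hr. Activation was read as luciferase luminescence.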

Compound	Potency [1]	Potency [2]	Potency [3]	Potency [4]	Potency [5]	Potency [6]	Potency [7]	max activation [8]	Potency [9]	Potency [10]
CC(C)=CCCC(C)CCO (centres undefined)	inactive	inactive	inactive	inactive	inactive	inactive	inactive	–	–	–
CC(=O)C1(C)CC2=C(CCCC2(C)C)CC1C (centres undefined)	inactive	inactive	–	inactive	inactive	inactive	inactive	–	–	–
COC(=O)c1ccccc1	inactive	inactive	inactive	inactive	inactive	inactive	inactive	–	–	–
O=C(c1ccccc1)c1ccccc1O	inactive	inactive	inactive	inactive	inactive	inactive	inactive	–	–	–
CCCCCCCCCC(=O)OC	inactive	inactive	inactive	inactive	inactive	inactive	47.7 µM (active) and inactive	–	–	–
C[Si](C)(C)O[Si](C)(C)C	inactive	inactive	inactive	inactive	inactive	inactive	68.2 µM (active) and inactive	-1.76% (inactive)	inactive	inactive
Cc1ccc(C)c(O)c1C	inactive	inactive	inactive	inactive	inactive	inactive	inactive	–	–	–
CCCc1c(OCCCCc2nn[nH]n2)ccc(C(C)=O)c1O	inactive	inactive	inactive	inactive	inactive	inactive	61.1 µM (active) and inactive	–	–	–
O=C(c1ccccc1)c1ccc(O)cc1O	inactive	inactive	inactive	–	inactive	inactive	62.3 µM (active) and 61.1 µM (active)	–	–	–
CCCCC/C=C/C=C/C=O	inactive	inactive	inactive	inactive and 61.1 µM (active)	inactive	inactive	inactive and 61.1 µM (active)	–	–	–
O=c1oc(=O)c2cc3c(=O)oc(=O)c3cc12	inactive	inactive	–	inactive	inactive	inactive	–	–	–	–
Nc1ncn([C@@H]2O[C@H](CO)[C@@H](O)[C@H]2O)c(=O)n1	inactive	3.06 µM (active) and 3.76 µM (active)	inactive	2.17 µM (active) and 2.98 µM (active)	inactive	1.72 µM (active) and 2.98 µM (active)	4.33 µM (active) and 10.6 µM (active)	-11.1% (inactive)	inactive	inactive
COc1ccc(C(=O)CC(=O)c2ccc(C(C)(C)C)cc2)cc1	inactive	inactive	inactive	inactive	inactive	inactive	65.8 µM (active) and inactive	-2.2% (inactive)	inactive	inactive
C/C=C/C(=O)O	inactive	inactive	inactive	inactive	inactive	inactive	inactive	–	–	–
OC1CCCCCCCCCCC1	inactive	inactive	inactive	inactive	inactive	inactive	61.7 µM (active) and inactive	–	–	–
CC(C)CC(C)(O)C#CC(C)(O)CC(C)C (centres undefined)	inactive	31.6 µM (active) and inactive	inactive	15 µM (active) and inactive	42.4 µM (active) and inactive	inactive	–	–	–	–
NNc1ccc(C(=O)O)cc1	inactive	inactive	inactive	inactive	inactive	inactive	43.9 nM (active) and 27.6 nM (active)	–	–	–
Cc1ccc2c(n1)Oc1ccc(C(C)C(=O)OCC(=O)N(C)C)cc1C2 (centres undefined)	inactive	inactive	–	inactive	inactive	inactive	21.1 µM (active) and 11.9 µM (active)	–	–	–
Oc1ccc(O)cc1	inactive	inactive	inactive	43 µM (active) and 68.6 µM (active)	inactive	inactive	54.2 µM (active) and inactive	–	–	–
C[C@]12CC[C@H]3[C@@H](CCC4=CC(=O)CC[C@@]43C)[C@@H]1CC[C@@H]2C(=O)CO	inactive	inactive	inactive	inactive	inactive	inactive	21.7 µM (active) and inactive	–	inactive	inactive
Cc1cccc([N+](=O)[O-])c1C	inactive	inactive	inactive	inactive	inactive	inactive	inactive	–	–	–
O=CCc1ccccc1	inactive	inactive	inactive	inactive	inactive	inactive	inactive	–	–	–
OC[C@H]1O[C@@H]2O[C@H]3[C@H](O)[C@@H](O)[C@@H](O[C@H]4[C@H](O)[C@@H](O)[C@@H](O[C@H]5[C@H](O)[C@@H](O)[C@@H](O[C@H]6[C@H](O)[C@@H](O)[C@@H](O[C@H]7[C@H](O)[C@@H](O)[C@@H](O[C@H]8[C@H](O)[C@@H](O)[C@@H](O[C@H]1[C@H](O)[C@H]2O)O[C@@H]8CO)O[C@@H]7CO)O[C@@H]6CO)O[C@@H]5CO)O[C@@H]4CO)O[C@@H]3CO	inactive	inactive	inactive	inactive	inactive	inactive	inactive	-2.34% (inactive)	inactive	inactive
